Common to all, as to type: functional
Experiment [1] concerns the target Solute carrier family 2, facilitated glucose transporter member 1 (Homo sapiens) (UniProt P11166). Kind of experiment: ST_JUDE_LEISH: Cytotoxicity at 2uM final concentration against transgenic Leishmania Mexicana promastigotes LmGLUT1 that are glucose transport deficient and complemented with the human glucose transporter GLUT1. Activity is measured by DNA content using SYBR green in vitro.

Experiment [2] deals with Hexose transporter 1 (Plasmodium falciparum) (UniProt O97467). Kind of experiment: ST_JUDE_LEISH: Cytotoxicity at 2uM final concentration against transgenic Leishmania Mexicana promastigotes LmPfHT that are glucose transport deficient and complemented with the Plasmodium falciparum hexose transporter. Activity is measured by DNA content using SYBR green in vitro.
Experiment [3] has as its target Glucose transporter (Leishmania mexicana) (UniProt O61059). Kind of experiment: ST_JUDE_LEISH: Cytotoxicity at 2uM final concentration against transgenic Leishmania Mexicana promastigotes LmGT2 that are glucose transport deficient and complemented with the L. Mexicana glucose transporter 2. Activity is measured by DNA content using SYBR green in vitro.

Solute carrier family 2, facilitated glucose transporter member 1 (Homo sapiens), sequence (P11166 whole entry): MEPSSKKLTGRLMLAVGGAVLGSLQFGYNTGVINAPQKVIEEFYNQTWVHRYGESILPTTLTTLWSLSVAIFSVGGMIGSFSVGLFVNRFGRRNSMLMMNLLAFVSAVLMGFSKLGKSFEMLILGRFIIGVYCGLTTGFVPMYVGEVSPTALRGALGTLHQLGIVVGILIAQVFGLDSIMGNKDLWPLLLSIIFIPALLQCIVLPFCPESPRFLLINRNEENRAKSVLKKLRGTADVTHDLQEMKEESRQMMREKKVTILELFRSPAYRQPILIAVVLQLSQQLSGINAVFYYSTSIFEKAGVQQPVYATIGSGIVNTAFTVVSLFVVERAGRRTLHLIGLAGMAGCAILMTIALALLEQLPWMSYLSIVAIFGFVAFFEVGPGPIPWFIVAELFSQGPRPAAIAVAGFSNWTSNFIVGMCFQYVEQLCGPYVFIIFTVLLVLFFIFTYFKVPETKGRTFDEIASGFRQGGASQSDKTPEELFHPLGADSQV

With `COc1cc2nc(N3CCN(C(=O)c4c(Cl)nsc4-c4ccccc4Cl)CC3)nc(N)c2cc1OC`, the inhibition worked out at 10.5% in experiment [1], 8.35% in experiment [2] and 5.08% in experiment [3].

Regarding `N#Cc1ccc2c(c1)CCN(CCC1CCC(NC(=O)c3cc4ccc(Br)cc4[nH]3)CC1)C2` (stereo not given), the inhibition stood at 1.19% in experiment [1], 0.57% in experiment [2] and 1.16% in experiment [3].

As for `Cc1cc(CNCC(CCNc2cc(=O)c3ccccc3[nH]2)NCc2cc(Br)cc(Br)c2)oc1C` (stereo not given), the inhibition is 4.51% in experiment [1], 2.43% in experiment [2] and 3.29% in experiment [3].

As for `COc1ccc2nccc([C@@H](O)CN3CCC(NC(=O)/C=C/c4cc(F)cc(NC(C)=O)c4)CC3)c2c1`, the inhibition is 5.61% in experiment [1], 2.3% in experiment [2] and -3.44% in experiment [3].

Consider `Cc1[nH]c(C)c(-c2ccc(/C=C/c3ccccn3)cc2)c(=O)c1Cl`, for which the inhibition in experiment [1] was determined as 4.28%; in experiment [2], 4.49%; in experiment [3] it was 5.12%.

With `CCCCCCN(CCCCCC)CC(O)c1c(OC)ccc2ccccc12` (stereo not given), the inhibition in experiment [1] is 3.35%; in experiment [2], 5.37%; in experiment [3], 5.56%.

For the compound `FC(F)(F)c1ccc2[nH]c(-c3ccc(-c4cccc(CN5CCCCC5)c4)cc3)nc2c1`, the inhibition was determined as 2.89% in experiment [1], 2.01% in experiment [2] and 0.4% in experiment [3].

For the compound `CC(C)COc1ccc(Cl)cc1Cc1nc(-c2nc3ccc(CN4CCN(C)CC4)cc3[nH]2)co1`, the inhibition was determined as 8.24% in experiment [1], 7.62% in experiment [2] and 7.58% in experiment [3].

Take `Nc1c(Cl)cc(C(O)CNCCCCCCCCCc2ccccn2)cc1Cl` (stereo not given): the inhibition is 0.94% in experiment [1], -0.21% in experiment [2] and 0.6% in experiment [3].

For the compound `N#Cc1ccc2c(c1)CCN(CCC1CCC(NC(=O)c3cc4cccc(Cl)c4[nH]3)CC1)CC2` (stereo not given), the inhibition in experiment [1] turned out to be 15.5%; in experiment [2], 11.7%; in experiment [3], 9.05%.

As to `CC1CN(Cc2ccc(-c3ccc(-c4nc5cc(F)ccc5[nH]4)s3)cc2)CC(C)O1` (stereo not given), the inhibition in experiment [1] stood at 5.96%; in experiment [2], 4.68%; in experiment [3] it was 3.99%.

For the compound `O=c1cc(NCCCNCc2cccc(I)c2)[nH]c2ccccc12`, the results for the inhibition in experiment [1], in experiment [2] and in experiment [3] were 0.98%, 0.27% and -0.58%, respectively.

On to `COc1ccc(Cl)cc1S(=O)(=O)Nc1cccc(CCN2CCC(N3CCCCC3)CC2)c1`, for which the inhibition in experiment [1] was determined as 2.48%; in experiment [2] it was 4.55%; in experiment [3] it was 0.15%.

For `CCN(CC)CCN(Cc1ccc(-c2ccc(C(F)(F)F)cc2)cc1)C(=O)Cn1c(CCc2ccc(F)c(F)c2F)nc(=O)c2ccccc21`, the inhibition is 8.82% in experiment [1], 7.31% in experiment [2] and 10.2% in experiment [3].

For `CC(C)Sc1nc(-c2ccccc2)nc2c1COC(C)(C)C2`, the figures for the inhibition in experiment [1], in experiment [2] and in experiment [3] were -2.07%, -2.02% and -4.12%, respectively.

Consider `COc1cccc(C=NN=c2cc(C)[nH]c3ccccc23)c1`, for which the results for the inhibition in experiment [1], in experiment [2] and in experiment [3] were 3.57%, 3.07% and 3.02%, respectively.

With `COc1ccc(-c2nc(NC(=O)Cc3cccc(OC)c3)sc2C)cc1`, the inhibition in experiment [1] came to 0.19%; in experiment [2], 0.46%; in experiment [3] it was 3.16%.

In the case of `COC1(C)Oc2ccc3cccc([N+](=O)[O-])c3c2C1=O` (stereo not given), the figures for the inhibition in experiment [1], in experiment [2] and in experiment [3] were 0.18%, -0.47% and -0.75%, respectively.

Take `CO/C(=C\C=C\c1cc2cc(Cl)c(Cl)cc2[nH]1)C(=O)NCCCN1CCN(c2cccc(OCC(=O)Nc3cccc(C(=O)c4ccccc4)c3)c2)CC1`: the inhibition was found to be 4.84% in experiment [1], 2.82% in experiment [2] and 2.69% in experiment [3].

With `COc1ccc(-c2cccc(CNCc3ccc(F)cc3)c2)cc1S(=O)(=O)NCCN1CCCC1`, the inhibition in experiment [1] turned out to be 7.5%; in experiment [2] it was 8.55%; in experiment [3], 6.87%.

In the case of `Cn1c(=O)c2cc(C(=O)NCCCN3CCCCCC3)sc2c2ccccc21`, the inhibition in experiment [1] was 2.89%; in experiment [2], 4.91%; in experiment [3] it was 5.05%.

Take `Cc1ccc(NC(=S)N2CCCN(CCCCCNC(=O)/C=C/c3ccc(Cl)c(Cl)c3)CC2)cc1Cl`: the inhibition was -0.25% in experiment [1], -1.02% in experiment [2] and 0.36% in experiment [3].

As to `O=C(O)c1ccc(OCOCOc2ccc(C(=O)O)c(O)c2)cc1O`, the inhibition in experiment [1] amounted to 5.67%; in experiment [2], 5.54%; in experiment [3], 3.43%.

Regarding `CN(C)CC1c2[nH]c3ccccc3c2CCN1C(=O)Nc1ccc(Cl)c(Cl)c1` (stereo not given), the inhibition in experiment [1] stood at 5.56%; in experiment [2], 7.79%; in experiment [3] it was 5.8%.

Take `CCN(CCNc1nc(NCCc2cnc[nH]2)nc(N(CCC#N)Cc2ccccc2)n1)c1cccc(C)c1`: the results for the inhibition in experiment [1], in experiment [2] and in experiment [3] were 12.1%, 12.8% and 6.78%, respectively.

In the case of `O=C(N[C@@H](CC1CCCCC1)C(=O)NCc1cccc(C(F)(F)F)c1)c1ccc(O)c(-c2ccc(Cl)c(Cl)c2)c1`, the inhibition came out at 1.91% in experiment [1], 1.58% in experiment [2] and 1.16% in experiment [3].

Take `Cc1cc2nc(N=C3NC4(c5ccccn5)NC(=Nc5nc6cc(C)c(C)cc6[nH]5)NC4(c4ccccn4)N3)[nH]c2cc1C` (stereo not given): the inhibition was 2.01% in experiment [1], -0.16% in experiment [2] and -0.63% in experiment [3].

Take `CC(C)(Oc1ccc(Cl)cc1)C(=O)NCCC1CCN(CCCCCNC(=O)/C=C/c2ccc(Cl)c(Cl)c2)CC1`: the inhibition in experiment [1] was 6.53%; in experiment [2], 7.08%; in experiment [3] it was 2.35%.

For the compound `CC[C@H](NC(=O)c1c(N)c(-c2sccc2Cl)nc2ccccc12)c1ccccc1`, the inhibition in experiment [1] stood at 3.8%; in experiment [2] it was 0.64%; in experiment [3], 1.74%.

For the compound `COc1cc(NC(=O)CCCCCCCCN2CCN(C)CC2)c2ncccc2c1`, the figures for the inhibition in experiment [1], in experiment [2] and in experiment [3] were 1.29%, -0.26% and 0.86%, respectively.

Regarding `CC(C)c1sc(N2CCN(C)CC2)nc1C(=O)NCCc1ccc(Br)cc1`, the inhibition in experiment [1] worked out at 3.06%; in experiment [2], 1.28%; in experiment [3], 2.14%.

On to `CN(C)S(=O)(=O)c1cc(-c2ccc3nccc(-c4cccc(S(N)(=O)=O)c4)c3c2)cnc1N`, for which the values for the inhibition in experiment [1], in experiment [2] and in experiment [3] were 8.3%, 7.26% and 7.13%, respectively.

On to `COc1ccc2oc(=O)c(C#N)c(O)c2c1`, for which the inhibition in experiment [1] was -0.47%; in experiment [2], -0.32%; in experiment [3], 0.54%.

For `CC(C)(CNCc1ccc(C(F)(F)F)cc1)c1nc(-c2ccc(Cl)c(O)c2)c(-c2ccncc2)[nH]1`, the inhibition is 0.52% in experiment [1], -0.09% in experiment [2] and 0.02% in experiment [3].

For the compound `COCCCNc1sc(S(=O)(=O)c2ccccc2)nc1S(=O)(=O)c1ccc(Cl)cc1`, the inhibition came to 3.07% in experiment [1], 3.36% in experiment [2] and 1.01% in experiment [3].

(Values after ChEMBL document CHEMBL3433997, “St. Jude Leishmania screening dataset” (2016).)
